Reference: the supplement of paper PMC3334620
Whole data set: some 33,000 sequences, median “E-score (-0.5 to 0.5)” near -0.04, cut for the highest 2% near 0.36. The entries come from a sample that favours the highest values as a whole.

Biological target: T1, Hmlalpha2 (UniProt P0CY09)
T1 sequence: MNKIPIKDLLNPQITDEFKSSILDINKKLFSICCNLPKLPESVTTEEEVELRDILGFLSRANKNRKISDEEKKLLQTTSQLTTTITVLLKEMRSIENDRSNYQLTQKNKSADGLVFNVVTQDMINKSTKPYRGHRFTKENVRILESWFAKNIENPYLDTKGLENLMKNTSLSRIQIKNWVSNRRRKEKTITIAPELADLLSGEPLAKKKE
Assay: PBM E-score (8-mer binding enrichment) (E-score (-0.5 to 0.5)); higher = stronger / more preferred TF binding
Details: protein concentration: 200 nM; construct: GST-full length
How it was run: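 Yeast transcription factors, full-length or as DNA-binding domains, were expressed with a GST tag using PURExpress in vitro transcription/translation. At about 100-200 nM they were applied to universal all-10-mer Agilent arrays, double-stranded by primer extension on fresh or once-stripped slides. Fluorescent anti-GST detected bound protein, and masliner normalised the scans. E-scores for ungapped eight-base words, pooled with reverse complements, came from the Universal PBM Analysis Suite.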

Sequence	PBM E-score
GCAAGCGA	0.0703
CGATGTAG	0.106
TACATAGA	0.427
ATTATGTG	0.17
GCTATGTA	0.426
AGTTACAC	0.426
AAAACATG	0.434
AACGTGTA	0.455
ACATGCTA	0.379
CTTTTACC	0.139
CCATGTTA	0.458
AGCGCGCA	0.0691
GAAGCAAA	0.156
AAACACGC	0.426
ACACGTTA	0.408
CAAGAATG	-0.0486
GTTTACAA	0.425
GTCTTGTA	0.306
AAATGCCG	-0.02
CCCATACC	-0.159
AATACACG	0.473
CCTTTACC	-0.204

Sequence	PBM E-score
AATATTAT	0.189
AAAAAGGA	-0.00436
GTCGCCAC	-0.316
GAACACGC	0.299
GGGCGAAC	-0.178
CTGCCTTA	-0.206
AAACGCGT	0.312
TTTCGAAA	0.0465
CCGCGTTA	0.336
CGCAATGA	0.0708
ACAGCCGG	-0.073
ACTGTGTA	0.443
AAGGTGGT	-0.0621
CCCTCGCC	-0.357
AAATTGCC	-0.0531
AAGTAGGC	-0.0798
TGAATAAA	0.245
AGATGTTG	-0.0256
CCATGCTA	0.0439
ATGATGTA	0.358
GAGACGGA	-0.095
GCACGATA	0.154

Sequence	PBM E-score
AATTTACA	0.431
ATACATGC	0.427
TCGTGTCA	0.395
AAGTACAT	0.383
GTCGTGCA	0.0844
ATACTGGA	0.0598
ATCATGTC	0.351
GTTTAATA	0.218
AGTTATAA	0.172
CCTGTACG	0.0613
CTAGACGA	-0.137
CTGGAAAG	-0.217
CTTAAAAC	0.201
GAATGGTA	0.232
GTGTGTCA	0.307
CTGTGTAC	0.35
GTGAAATA	0.185
CGCGCGTA	0.283
GATGAAGC	-0.157
GACACAAA	0.14
AGGGGAGC	-0.33
GCGTGTCC	0.142

Sequence	PBM E-score
AGAGTGCA	-0.0981
ATGCTGTG	0.238
AACTGTTG	-0.104
CCTCTCCG	-0.305
ACCTTGTA	0.402
AGCAATGG	-0.0784
CCTGGACC	-0.0273
AGATCCTA	-0.165
CGCTCTCA	-0.165
ACTCGGGG	-0.134
ATGGTAGC	-0.037
ATACATCA	0.334
CGAGCATA	-0.325
ACACGATG	0.388
CCCCGCAC	-0.201
ACTTTCGG	-0.0932
CGCCTGGC	-0.0832
ATACACCG	0.145
ATCAAAAA	0.0225
ACCCCCGA	-0.0909
